Test results from PubChem BioAssay.
Activity calls are given as the source filed them. Unless noted, the rule behind the calls is not given here.

How the values were obtained:
[1] = compounds binding Alexa647 anti-His antibody – biochemical, small-molecule microarray, 635 nm fluorescence, artefact control for SMM control protein annotation, primary screen (AID 1128); conditions: higher = more signal;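 note: score merges feature fluorescence with signal-to-noise for each printed compound spot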
[2] = tested on: Human papillomavirus type 1a E7 protein (residues 1-88); assay: HPV1a E7 small-molecule binders, primary screen, biochemical, small-molecule microarray, residues 1-88, 635 nm (AID 1129); conditions: small-molecule microarray binding, fluorescence 635 nm; higher = more signal
[3] = target: Focal adhesion kinase 1 (Homo sapiens) (UniProt Q05397); assay: PTK2 protein binding on printed compound slides – biochemical, small-molecule microarray, 635/667 nm fluorescence, BSA, DTT, primary screen (AID 1130); conditions: 635 nm fluorescence, higher = more signal;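 note: composite of spot emission at 667 nm and signal to noise over triplicate slides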
Chain of Focal adhesion kinase 1 (Homo sapiens) (Q05397 whole entry, looked up): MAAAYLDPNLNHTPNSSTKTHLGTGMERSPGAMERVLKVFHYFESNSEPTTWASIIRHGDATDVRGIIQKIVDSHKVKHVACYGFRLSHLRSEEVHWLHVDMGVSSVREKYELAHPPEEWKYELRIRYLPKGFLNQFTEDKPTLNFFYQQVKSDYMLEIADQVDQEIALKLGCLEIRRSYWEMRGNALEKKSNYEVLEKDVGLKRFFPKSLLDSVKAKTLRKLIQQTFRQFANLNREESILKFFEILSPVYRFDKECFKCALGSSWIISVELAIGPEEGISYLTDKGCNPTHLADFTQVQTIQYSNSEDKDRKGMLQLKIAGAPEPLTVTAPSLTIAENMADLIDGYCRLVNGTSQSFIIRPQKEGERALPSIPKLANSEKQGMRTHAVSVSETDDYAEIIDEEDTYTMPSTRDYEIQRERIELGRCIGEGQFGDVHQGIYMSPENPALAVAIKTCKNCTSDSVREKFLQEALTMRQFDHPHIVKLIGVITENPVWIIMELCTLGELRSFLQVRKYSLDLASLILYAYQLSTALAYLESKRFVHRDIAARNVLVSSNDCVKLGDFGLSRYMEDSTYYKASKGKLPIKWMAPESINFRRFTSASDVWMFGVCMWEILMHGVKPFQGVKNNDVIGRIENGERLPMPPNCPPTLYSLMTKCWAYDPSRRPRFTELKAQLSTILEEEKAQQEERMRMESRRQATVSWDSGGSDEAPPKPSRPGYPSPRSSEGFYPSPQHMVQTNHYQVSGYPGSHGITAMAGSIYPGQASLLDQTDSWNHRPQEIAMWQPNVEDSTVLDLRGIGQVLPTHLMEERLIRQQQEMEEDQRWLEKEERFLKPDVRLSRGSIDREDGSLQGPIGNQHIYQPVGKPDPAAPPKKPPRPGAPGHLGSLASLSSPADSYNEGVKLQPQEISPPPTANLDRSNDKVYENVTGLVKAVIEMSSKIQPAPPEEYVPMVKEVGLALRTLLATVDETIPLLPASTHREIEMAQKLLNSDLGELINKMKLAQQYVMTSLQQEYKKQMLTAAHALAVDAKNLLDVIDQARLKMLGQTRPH

[4] = tested on: Fibrinogen (Alexa647-labelled); assay: Alexa647-fibrinogen binding to printed small molecules – biochemical, small-molecule microarray, 635/667 nm fluorescence, artefact control for SMM control-protein annotation, profiling panel (AID 1131); conditions: fibrinogen-A647 binding fluorescence, higher = more signal;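 note: z-score merges 667 nm fluorescence with per-spot signal-to-noise over triplicate slides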
[5] = target: Follistatin (Homo sapiens) (UniProt P19883); assay: FST protein binding to printed compounds – biochemical, small-molecule microarray, 635/667 nm fluorescence, primary screen (AID 1132); conditions: 635 nm fluorescence, higher = more signal
Chain of Follistatin (Homo sapiens) (P19883 whole entry, looked up): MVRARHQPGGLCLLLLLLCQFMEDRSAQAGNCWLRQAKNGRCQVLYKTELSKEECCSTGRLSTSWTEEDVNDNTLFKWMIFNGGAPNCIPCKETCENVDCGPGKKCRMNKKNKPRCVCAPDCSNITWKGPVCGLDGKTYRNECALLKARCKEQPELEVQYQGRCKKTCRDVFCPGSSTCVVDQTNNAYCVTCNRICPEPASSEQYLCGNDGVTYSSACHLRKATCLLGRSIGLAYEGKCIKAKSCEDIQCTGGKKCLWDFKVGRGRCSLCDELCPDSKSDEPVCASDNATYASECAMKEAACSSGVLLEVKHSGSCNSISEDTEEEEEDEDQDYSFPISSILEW

[6] = target: Fibroblast growth factor 2 (Homo sapiens) (UniProt P09038); assay: basic fibroblast growth factor binding to printed compounds – biochemical, small-molecule microarray, 635/667 nm fluorescence, primary screen (AID 1133); conditions: FGF2, fluorescence 635/667, higher = more signal
Chain of Fibroblast growth factor 2 (Homo sapiens) (P09038 whole entry, looked up): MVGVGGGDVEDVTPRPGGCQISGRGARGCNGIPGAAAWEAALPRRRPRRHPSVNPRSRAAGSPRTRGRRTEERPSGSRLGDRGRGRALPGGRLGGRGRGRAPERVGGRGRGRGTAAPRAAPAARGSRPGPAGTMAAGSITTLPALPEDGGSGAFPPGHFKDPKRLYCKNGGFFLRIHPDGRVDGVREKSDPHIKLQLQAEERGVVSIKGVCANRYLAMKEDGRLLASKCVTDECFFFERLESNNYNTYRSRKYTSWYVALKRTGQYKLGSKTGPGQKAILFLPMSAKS

[7] = JC-1 mitochondrial potential readout, lung cancer cells – cell-based, A549, JC-1 fluorescence, basal, 24 h, 100 nL, profiling panel (AID 1138); conditions: higher = more signal;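 note: A549 lung adenocarcinoma cells under basal conditions with no added stimulus; test concentration not given here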
Lefty1 = Lefty1 protein binding to printed compounds – biochemical, small-molecule microarray, 635/667 nm fluorescence, primary screen (AID 1139); conditions: fluorescence 635/667, higher = more signal
[8] = tested on: wheat germ agglutinin (Triticum aestivum), Alexa647-labelled; assay: Alexa647-WGA lectin binding to printed small molecules – biochemical, small-molecule microarray, 635/667 nm fluorescence, artefact control for SMM control-protein annotation, profiling panel (AID 1140); conditions: WGA-A647 binding, 635 nm fluorescence, higher = more signal;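 note: score merges 667 nm feature emission with signal to noise over triplicate slides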
[9] = target: Luciferin 4-monooxygenase (Photinus pyralis) (UniProt P08659); assay: inhibition of purified Photinus pyralis luciferase – biochemical, luminescence, purified enzyme, 2006 set, primary screen (AID 1141); conditions: purified firefly luciferase, SteadyGlo luminescence, 30 min; higher = more signal, called active from +8 up or from −8 down;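 note: cell-free assay with purified firefly luciferase at 100 ng per well in PBS; test concentration not given here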
Chain of Luciferin 4-monooxygenase (Photinus pyralis) (P08659 whole entry, looked up): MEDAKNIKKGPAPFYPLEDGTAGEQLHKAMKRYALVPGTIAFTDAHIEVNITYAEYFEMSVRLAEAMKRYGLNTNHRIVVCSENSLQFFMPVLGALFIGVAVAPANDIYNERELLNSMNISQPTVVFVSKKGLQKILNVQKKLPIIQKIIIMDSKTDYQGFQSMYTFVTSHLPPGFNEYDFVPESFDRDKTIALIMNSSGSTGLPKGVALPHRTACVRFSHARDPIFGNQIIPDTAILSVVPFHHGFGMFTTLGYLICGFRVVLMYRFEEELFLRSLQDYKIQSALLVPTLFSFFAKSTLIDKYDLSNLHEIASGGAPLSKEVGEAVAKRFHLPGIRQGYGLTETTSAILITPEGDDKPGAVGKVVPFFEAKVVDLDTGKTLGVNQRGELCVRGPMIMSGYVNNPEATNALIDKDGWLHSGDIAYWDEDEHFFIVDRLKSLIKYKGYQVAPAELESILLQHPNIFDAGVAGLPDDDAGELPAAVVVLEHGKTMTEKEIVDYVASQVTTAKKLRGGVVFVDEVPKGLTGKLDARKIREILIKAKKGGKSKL

[10] = tested on: Wnt5a (protein binding on small-molecule microarray); assay: small molecules binding Wnt5a protein – biophysical, small-molecule microarray, 635/667 nm fluorescence, primary screen (AID 1142); conditions: 635 nm fluorescence, higher = more signal;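 note: fluorescence read at 667 nm with signal to noise per printed feature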
[11] = ATP-based viability of Huh7 replicon cells – cell-based, CellTiter-Glo luminescence, basal, 48 h, cytotoxicity control for HCV replication inhibitor project, primary screen (AID 1143); conditions: higher = more signal, called active from +8 up or from −8 down;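 note: Huh7 hepatoma cells carrying a hepatitis C replication reporter with no stimulus; test concentration not given here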
[12] = Pseudomonas biofilm growth suppression – PAO1 strain, BacTiter-Glo luminescence, LB-PBS, primary screen (AID 1144); conditions: P. aeruginosa PAO1 biofilm, 12 h, higher = more signal
[13] = basal CRE-LacZ reporter activity in PC12 – cell-based, unstimulated, primary screen (AID 1145); conditions: no forskolin, luminescence, 4.5 h, higher = more signal, called active from +8 up or from −8 down
[14] = forskolin-driven CRE-LacZ activity in PC12 – cell-based, CRE-LacZ reporter, forskolin-stimulated, primary screen (AID 1146); conditions: luminescence, 4.5 h, higher = more signal, called active from +8 up or from −8 down;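 note: PC12 cells with 6xCRE LacZ reporter stimulated by forskolin 10 µM; beta-galactosidase reporter signal reflecting CREB driven transcription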
[15] = target: Streptavidin (Streptomyces avidinii) (UniProt P22629); assay: compounds binding control protein streptavidin – biophysical, small-molecule microarray, 635/667 nm fluorescence, artefact control for SMM compound annotation, primary screen (AID 1147); conditions: higher = more signal;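 note: signal reflects streptavidin binding to arrayed compounds as a control protein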
Chain of Streptavidin (Streptomyces avidinii) (P22629 whole entry, looked up): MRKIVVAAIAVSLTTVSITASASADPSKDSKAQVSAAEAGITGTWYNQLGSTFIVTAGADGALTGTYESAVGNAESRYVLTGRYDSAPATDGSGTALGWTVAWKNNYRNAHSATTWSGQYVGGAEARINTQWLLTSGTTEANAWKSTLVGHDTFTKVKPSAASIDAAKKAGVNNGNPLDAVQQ

[16] = probe aInhba binding on compound microarray – biochemical, small-molecule microarray, 635/667 nm fluorescence, primary screen (AID 1148); conditions: higher = more signal;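 note: score merges 667nm spot fluorescence with signal-to-noise for antibody binding to printed compounds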
Torsin-1A (Homo sapiens) [17] = target: Torsin-1A (Homo sapiens) (UniProt O14656); assay: TOR1A wild-type binding on microarray – cell lysate, small-molecule microarray, lysate, 635/667 nm, primary screen (AID 1149); conditions: COS7 hTOR1A-WT lysate, 635 nm fluorescence, higher = more signal
Chain of Torsin-1A (Homo sapiens) (O14656 whole entry, looked up): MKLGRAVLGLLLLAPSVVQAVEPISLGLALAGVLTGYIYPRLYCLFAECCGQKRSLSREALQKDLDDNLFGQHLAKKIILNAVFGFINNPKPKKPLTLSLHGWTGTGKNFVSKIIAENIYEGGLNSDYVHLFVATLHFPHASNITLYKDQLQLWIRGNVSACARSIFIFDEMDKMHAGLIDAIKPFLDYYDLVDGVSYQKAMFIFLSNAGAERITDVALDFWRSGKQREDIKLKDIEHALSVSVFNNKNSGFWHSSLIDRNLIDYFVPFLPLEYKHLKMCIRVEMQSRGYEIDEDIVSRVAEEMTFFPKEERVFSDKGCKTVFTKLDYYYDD

Torsin-1A (Homo sapiens) [18] = target: Torsin-1A (Homo sapiens) (UniProt O14656); assay: torsin A mutant lysate binding on microarrays – cell lysate, small-molecule microarray, COS7 lysate, 635/667 nm fluorescence, primary screen (AID 1150); conditions: COS7 hTOR1A mutant lysate, 635 nm fluorescence, higher = more signal;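 note: score pools 667 nm emission and signal to noise measuring lysate protein binding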
[19] = tested on: Sonic hedgehog protein (Shh); assay: Sonic hedgehog microarray binding compounds – biochemical, small-molecule microarray, 635/667 nm fluorescence, primary screen (AID 1151); conditions: 635 nm fluorescence, higher = more signal;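 note: Shh protein binding to compounds spotted on small-molecule microarray slides; score combines spot fluorescence intensity with signal-to-noise across triplicate slides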

SMILES	composite z-score [1]	composite z-score [2]	composite z-score [3]	composite z-score [4]	composite z-score [5]	composite z-score [6]	z-score [7]	composite z-score (Lefty1)	composite z-score [8]	z-score [9]	composite z-score [10]	z-score [11]	z-score [12]	z-score [13]	z-score [14]	composite z-score [15]	composite z-score [16]	composite z-score (Torsin-1A (Homo sapiens) [17])	composite z-score (Torsin-1A (Homo sapiens) [18])	composite z-score [19]
CC(C)c1ccc(NN2C(C(O)c3ccc4c(c3)OCO4)C=CC3C(=O)N(c4ccccc4)C(=O)C32)cc1 (stereo not given)	1.57	1.19	0.477	1.04	1.02	-0.146	-0.726	0.545	0.881	-1.72 (inactive)	0.268	-0.0997 (inactive)	-0.505 (inactive)	0.629 (inactive)	-0.0824 (inactive)	2.14	0.125	-0.0945	1.04	0.397
CC(C)CON=C1[C@H]2CCn3c(=O)n(-c4ccccc4)c(=O)n3[C@H]2[C@H](O)[C@@H]2O[C@H]12	0.0684	0.118	0.164	0.571	0.504	1.03	-0.0655	0.475	0.201	-0.408 (inactive)	0.134	0.893 (inactive)	0.291 (inactive)	0.797 (inactive)	0.148 (inactive)	-0.142	-0.102	0.235	0.189	0.445
CCCCC(=C=CC[C@H](O)c1ccccc1OCCO)C[C@H](O)COCc1ccccc1	-1.29	-0.138	0.329	-0.256	0.103	0.189	0.544	-0.0107	-0.142	-0.676 (inactive)	-0.0702	-1.41 (inactive)	1.44 (inactive)	3.27 (inactive)	0.571 (inactive)	0.395	-0.0523	1.08	0.259	0.0668
CCCCCN1CC=CC23O[C@@H]4C=CCOC(=O)[C@@H]4[C@H]2C(=O)N(CCCCCCO)[C@@H]3C1=O (stereo not given in full)	0.309	-0.381	-0.236	-1.04	-2.23	-1.49	0.421	-1.05	-0.416	0.294 (inactive)	-0.485	0.0442 (inactive)	0.851 (inactive)	-0.342 (inactive)	0.124 (inactive)	-0.976	-0.15	-1.78	-0.966	-0.837
COCCOC(=O)N1C(=O)[C@@]2(c3ccccc31)[C@H](C(N)=O)[C@H]1C(=O)O[C@H](c3ccccc3)[C@H](c3ccccc3)N1[C@@H]2c1ccccc1OCCO	2.57	1.08	0.29	0.882	1.3	0.894	0.431	0.533	0.98	-1.25 (inactive)	0.491	-4.01 (inactive)	1.67 (inactive)	0.362 (inactive)	0.406 (inactive)	0.662	0.126	0.918	0.815	1.19
CS(=O)(=O)CCOC(=O)C1=CC(CCCO)=CC(c2cccs2)N(Cc2cccc(OC(F)(F)F)c2)C=C1C(=O)OCCS(C)(=O)=O (stereo not given)	0.97	1.03	0.905	0.579	0.243	0.202	1.64	0.578	1.02	-2.01 (inactive)	0.141	-3.11 (inactive)	0.957 (inactive)	4.08 (inactive)	0.706 (inactive)	1.25	0.245	0.972	0.88	0.37
COc1ccc(CCNC(=O)[C@@H]2c3ccccc3C(=O)N(c3ccc(C)cn3)[C@H]2c2ccc(CO)cc2)cc1	0.315	0.469	-0.34	-2.21	-0.25	-0.609	-0.61	-1.17	-0.293	0.85 (inactive)	-0.657	0.569 (inactive)	-0.456 (inactive)	0.648 (inactive)	0.459 (inactive)	-0.776	-0.253	-2.23	-1.76	-0.497
CCCCc1nc2c(c3c1C[C@H](C)OC3)CN(CCC(C)C)CC2	0.965	1.13	0.0171	0.928	0.818	0.732	1.8	1.17	0.399	-0.438 (inactive)	0.122	-0.262 (inactive)	-0.578 (inactive)	7.7 (inactive)	-1.14 (inactive)	0.0392	-0.0074	0.888	0.622	0.992
O=C1[C@H]2[C@H]3[C@H](O)[C@H](O)CC(=NOC[C@@H](O)COCc4ccco4)[C@H]3CC[C@H]2C(=O)N1Cc1ccc2c(c1)OCO2	0.729	-0.413	-0.237	-0.447	1.3	1.57	-0.0273	1.25	-0.186	0.546 (inactive)	0.138	-0.012 (inactive)	2.01 (inactive)	-0.657 (inactive)	0.0952 (inactive)	-0.405	-0.162	3.53	3.17	2.03
COC(=O)[C@H]1COC(c2ccc(OCCCO)cc2)=N1	-0.748	-0.877	-0.57	-4.27	0.267	1.14	-0.765	-0.878	0.177	-21.6 (active)	-0.0323	-0.597 (inactive)	-0.767 (inactive)	0.0686 (inactive)	0.697 (inactive)	-0.998	-0.204	0.337	1.4	-0.196
